Assays:
Experiment in all cases: log2 ratio of Biotin-Ahx-Ub-VS probe labelling (fragment/DMSO); higher = less target engagement (more negative = stronger competition), active = hit call of the paper (q ≤ 0.05, log2 ratio ≤ -1)
Conditions in all cases: compound concentration: 200 uM; treatment time: 3 h
OTUD6B = biological target: T1, OTUD6B (UniProt Q8N6M0)
T1 sequence (whole entry): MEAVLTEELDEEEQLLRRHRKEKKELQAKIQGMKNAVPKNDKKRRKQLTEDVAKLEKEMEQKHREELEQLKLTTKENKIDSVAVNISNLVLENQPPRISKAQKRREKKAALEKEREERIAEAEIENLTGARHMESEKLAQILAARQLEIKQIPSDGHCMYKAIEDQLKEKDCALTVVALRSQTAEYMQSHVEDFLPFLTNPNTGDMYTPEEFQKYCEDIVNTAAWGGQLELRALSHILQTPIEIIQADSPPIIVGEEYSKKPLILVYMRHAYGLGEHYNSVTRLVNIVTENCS
In short: (§1)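 Fragment (200 µM) or vehicle was incubated for 3 h with triplicate HEK293T lysate samples of 495 µg, which were then treated with Biotin-Ahx-Ub-VS at 0.5 µM final for 1 h. Labelled DUBs were enriched on NeutrAvidin, digested with LysC and trypsin, and analysed by diaPASEF LC-MS/MS. Values are average log2 fragment/vehicle ratios from an unpaired t-test on global-median-normalised Spectronaut label-free quantities, using proteins with ≥2 unique peptides.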

OTUD7B = biological target: T2, OTUD7B (UniProt Q6GQQ9)
T2 sequence (whole entry): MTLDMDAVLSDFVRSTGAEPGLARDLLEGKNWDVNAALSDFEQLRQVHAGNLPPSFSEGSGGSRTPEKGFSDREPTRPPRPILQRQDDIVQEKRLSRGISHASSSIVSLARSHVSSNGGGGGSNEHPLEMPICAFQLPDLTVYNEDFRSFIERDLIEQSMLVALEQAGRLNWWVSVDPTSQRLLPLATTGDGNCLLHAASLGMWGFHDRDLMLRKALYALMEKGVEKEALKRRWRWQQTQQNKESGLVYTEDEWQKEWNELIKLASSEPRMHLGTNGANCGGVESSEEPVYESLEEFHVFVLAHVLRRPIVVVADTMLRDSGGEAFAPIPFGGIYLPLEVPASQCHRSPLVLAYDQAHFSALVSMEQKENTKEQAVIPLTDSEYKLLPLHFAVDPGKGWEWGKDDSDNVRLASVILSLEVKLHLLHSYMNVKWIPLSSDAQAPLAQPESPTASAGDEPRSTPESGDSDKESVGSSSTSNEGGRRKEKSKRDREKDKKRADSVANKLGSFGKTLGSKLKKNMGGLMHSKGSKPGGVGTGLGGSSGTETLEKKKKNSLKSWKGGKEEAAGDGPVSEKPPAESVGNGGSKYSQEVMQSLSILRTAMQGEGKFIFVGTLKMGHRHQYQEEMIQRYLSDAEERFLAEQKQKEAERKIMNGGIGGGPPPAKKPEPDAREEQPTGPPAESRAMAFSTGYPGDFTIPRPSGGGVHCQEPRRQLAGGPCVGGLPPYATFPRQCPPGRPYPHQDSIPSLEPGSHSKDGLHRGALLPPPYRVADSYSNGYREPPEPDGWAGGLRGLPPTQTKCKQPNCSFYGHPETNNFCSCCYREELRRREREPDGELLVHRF
In short: as §1

PRPF8 = PRPF8 (UniProt Q6P2Q9)
In short: as §1

PSMD7 = biological target: T3, PSMD7 (UniProt P51665)
T3 sequence (whole entry): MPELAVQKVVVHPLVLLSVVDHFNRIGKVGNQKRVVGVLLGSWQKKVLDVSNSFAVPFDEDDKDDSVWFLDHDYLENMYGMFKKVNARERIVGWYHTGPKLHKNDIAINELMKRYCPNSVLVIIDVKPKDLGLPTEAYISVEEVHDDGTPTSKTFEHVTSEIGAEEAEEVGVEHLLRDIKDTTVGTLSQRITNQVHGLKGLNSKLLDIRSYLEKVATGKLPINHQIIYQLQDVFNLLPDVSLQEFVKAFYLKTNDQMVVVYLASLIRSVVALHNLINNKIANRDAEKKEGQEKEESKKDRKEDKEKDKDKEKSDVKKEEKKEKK
In short: as §1

UCHL1 = UCHL1 (UniProt P09936)
In short: as §1

UCHL3 = biological target: T4, UCHL3 (UniProt P15374)
T4 sequence (whole entry): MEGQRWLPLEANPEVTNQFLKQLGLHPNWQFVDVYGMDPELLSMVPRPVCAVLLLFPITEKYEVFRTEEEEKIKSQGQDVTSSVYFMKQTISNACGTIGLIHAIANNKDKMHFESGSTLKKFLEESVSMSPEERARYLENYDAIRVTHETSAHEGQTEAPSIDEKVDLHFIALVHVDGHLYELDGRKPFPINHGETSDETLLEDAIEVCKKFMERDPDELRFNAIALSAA
In short: as §1

UCHL5 = biological target: T5, UCHL5 (UniProt Q9Y5K5)
T5 sequence (whole entry): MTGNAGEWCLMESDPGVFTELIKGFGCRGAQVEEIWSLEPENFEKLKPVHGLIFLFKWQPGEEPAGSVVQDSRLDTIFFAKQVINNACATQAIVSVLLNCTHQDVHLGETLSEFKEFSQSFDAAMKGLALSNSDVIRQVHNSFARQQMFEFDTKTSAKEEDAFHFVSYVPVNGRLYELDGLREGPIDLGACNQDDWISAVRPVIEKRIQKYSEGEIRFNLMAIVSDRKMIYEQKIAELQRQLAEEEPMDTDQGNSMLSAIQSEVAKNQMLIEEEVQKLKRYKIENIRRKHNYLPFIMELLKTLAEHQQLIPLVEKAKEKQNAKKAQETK
In short: as §1

USP10 = USP10 (UniProt Q14694)
In short: as §1

USP15 = biological target: T6, USP15 (UniProt Q9Y4E8)
T6 sequence (whole entry): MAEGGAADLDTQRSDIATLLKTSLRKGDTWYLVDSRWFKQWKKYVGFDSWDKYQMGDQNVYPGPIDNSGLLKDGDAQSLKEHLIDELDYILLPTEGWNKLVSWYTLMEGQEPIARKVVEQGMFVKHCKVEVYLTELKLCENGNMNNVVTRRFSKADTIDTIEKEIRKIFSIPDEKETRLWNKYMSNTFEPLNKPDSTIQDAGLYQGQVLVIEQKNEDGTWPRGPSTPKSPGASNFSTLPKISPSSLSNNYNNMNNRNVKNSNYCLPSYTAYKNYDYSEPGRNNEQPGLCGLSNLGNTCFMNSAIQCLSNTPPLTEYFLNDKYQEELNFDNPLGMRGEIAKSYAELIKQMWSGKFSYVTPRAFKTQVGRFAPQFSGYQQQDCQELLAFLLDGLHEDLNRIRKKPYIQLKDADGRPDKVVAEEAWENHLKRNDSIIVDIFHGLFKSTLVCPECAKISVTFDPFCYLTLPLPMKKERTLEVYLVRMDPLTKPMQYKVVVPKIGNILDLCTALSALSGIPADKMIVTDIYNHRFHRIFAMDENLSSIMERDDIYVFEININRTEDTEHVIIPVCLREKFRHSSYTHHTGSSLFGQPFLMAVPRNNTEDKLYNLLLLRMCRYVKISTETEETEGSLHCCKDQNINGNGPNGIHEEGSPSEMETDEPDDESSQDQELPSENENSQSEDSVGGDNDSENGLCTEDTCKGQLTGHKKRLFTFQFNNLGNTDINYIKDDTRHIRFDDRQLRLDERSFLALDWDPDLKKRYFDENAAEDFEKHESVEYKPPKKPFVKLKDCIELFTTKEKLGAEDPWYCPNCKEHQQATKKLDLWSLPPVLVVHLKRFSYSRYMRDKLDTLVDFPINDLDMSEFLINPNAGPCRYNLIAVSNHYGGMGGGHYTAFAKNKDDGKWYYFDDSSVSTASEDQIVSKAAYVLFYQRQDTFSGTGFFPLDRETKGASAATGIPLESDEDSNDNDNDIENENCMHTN
In short: as §1

USP16 = USP16 (UniProt Q9Y5T5)
In short: as §1

Measured: log2 ratio of Biotin-Ahx-Ub-VS probe labelling

USP10, sequence (Q14694 whole entry): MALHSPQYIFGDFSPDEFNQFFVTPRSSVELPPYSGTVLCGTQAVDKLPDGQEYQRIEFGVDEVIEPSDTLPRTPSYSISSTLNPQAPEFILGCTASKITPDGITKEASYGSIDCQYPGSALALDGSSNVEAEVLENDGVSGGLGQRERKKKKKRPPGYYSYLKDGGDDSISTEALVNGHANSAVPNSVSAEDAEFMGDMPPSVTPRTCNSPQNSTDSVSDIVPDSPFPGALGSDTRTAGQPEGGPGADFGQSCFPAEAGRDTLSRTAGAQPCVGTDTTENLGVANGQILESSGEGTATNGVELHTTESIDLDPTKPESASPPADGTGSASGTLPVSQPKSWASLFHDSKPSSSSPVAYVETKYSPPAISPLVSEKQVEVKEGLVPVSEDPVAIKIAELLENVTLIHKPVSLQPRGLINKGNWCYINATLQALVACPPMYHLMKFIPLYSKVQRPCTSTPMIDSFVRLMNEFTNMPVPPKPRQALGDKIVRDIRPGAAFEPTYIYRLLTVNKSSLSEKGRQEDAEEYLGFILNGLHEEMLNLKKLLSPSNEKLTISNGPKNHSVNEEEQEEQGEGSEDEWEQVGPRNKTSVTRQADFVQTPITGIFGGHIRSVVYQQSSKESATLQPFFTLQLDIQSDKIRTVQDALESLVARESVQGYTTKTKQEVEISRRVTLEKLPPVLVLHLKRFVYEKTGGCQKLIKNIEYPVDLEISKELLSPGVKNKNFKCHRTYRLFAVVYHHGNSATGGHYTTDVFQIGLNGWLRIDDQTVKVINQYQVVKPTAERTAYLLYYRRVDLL
USP16, sequence (Q9Y5T5 whole entry, looked up): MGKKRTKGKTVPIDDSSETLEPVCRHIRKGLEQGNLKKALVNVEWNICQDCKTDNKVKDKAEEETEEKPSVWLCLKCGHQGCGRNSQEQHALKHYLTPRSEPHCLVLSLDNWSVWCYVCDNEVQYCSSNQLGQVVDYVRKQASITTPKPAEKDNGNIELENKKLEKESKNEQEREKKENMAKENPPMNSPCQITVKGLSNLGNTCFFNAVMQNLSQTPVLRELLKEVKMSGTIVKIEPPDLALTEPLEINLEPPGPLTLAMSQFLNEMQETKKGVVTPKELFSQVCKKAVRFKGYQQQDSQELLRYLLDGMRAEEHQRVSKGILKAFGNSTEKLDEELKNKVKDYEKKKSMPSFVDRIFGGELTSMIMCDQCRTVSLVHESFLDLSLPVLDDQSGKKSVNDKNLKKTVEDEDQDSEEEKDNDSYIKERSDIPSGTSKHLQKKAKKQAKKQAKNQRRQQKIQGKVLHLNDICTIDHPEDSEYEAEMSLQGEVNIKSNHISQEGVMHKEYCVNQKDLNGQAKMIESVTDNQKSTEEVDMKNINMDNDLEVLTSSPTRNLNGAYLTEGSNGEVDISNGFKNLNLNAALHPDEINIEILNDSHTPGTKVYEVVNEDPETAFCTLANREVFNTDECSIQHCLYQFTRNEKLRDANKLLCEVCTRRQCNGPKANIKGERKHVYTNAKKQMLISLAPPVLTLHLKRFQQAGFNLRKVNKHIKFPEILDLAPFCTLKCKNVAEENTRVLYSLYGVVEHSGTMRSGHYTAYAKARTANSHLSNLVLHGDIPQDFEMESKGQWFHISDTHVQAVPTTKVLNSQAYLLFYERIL
UCHL1, sequence (P09936 whole entry, looked up): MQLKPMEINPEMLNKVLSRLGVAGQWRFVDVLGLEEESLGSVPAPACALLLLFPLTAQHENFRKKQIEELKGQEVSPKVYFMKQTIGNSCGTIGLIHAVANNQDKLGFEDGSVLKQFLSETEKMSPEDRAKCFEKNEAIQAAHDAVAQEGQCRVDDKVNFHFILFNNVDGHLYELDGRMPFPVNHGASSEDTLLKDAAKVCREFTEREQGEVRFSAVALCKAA

O=C(CCl)N1CCC(OCc2ccccc2F)CC1
active: UCHL1 -1.13
inactive: OTUD6B 0.102 | OTUD7B -0.198 | PRPF8 0.14 | PSMD7 0.0473 | UCHL3 0.341 | UCHL5 -0.00457 | USP10 -0.192 | USP15 -0.104 | USP16 -0.184

Reference: the supplement of paper PMC11732987, “Enantioselective OTUD7B fragment discovery through chemoproteomics screening and high-throughput optimisation” (Communications Chemistry, 2025)
